Shown are actives, neighbours in structure and some others; about 1.6% of the full set was active somewhere.
eIF4H FP inh = inhibitors of RNA binding by human eIF4H. Q15056. eIF4H fluorescence polarization binding assay. 290,000 tested, 0.94% active. AID 2012. inhibition, % at 35 µM;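 further: calls also rest on retests at 20 µM and on dose response follow-up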
eIF4E 4G PPI = inhibitors of eIF4E and eIF4G interaction in translation initiation. P63073+Q04637. TR-FRET eIF4E-eIF4GI(517-606) binding, 2 h. inhibition, % at 21.7 µM. 220,000 tested, 0.37% active. AID 782;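 active means inhibition above about 30%, limit read from the data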
Target sequence (P63073 whole entry, looked up): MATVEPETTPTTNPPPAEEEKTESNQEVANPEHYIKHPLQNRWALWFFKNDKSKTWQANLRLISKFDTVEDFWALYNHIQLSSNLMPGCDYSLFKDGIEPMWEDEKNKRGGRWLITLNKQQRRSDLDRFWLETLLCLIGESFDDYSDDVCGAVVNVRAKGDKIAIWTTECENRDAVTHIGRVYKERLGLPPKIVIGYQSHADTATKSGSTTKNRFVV
Target sequence (Q04637 whole entry, looked up): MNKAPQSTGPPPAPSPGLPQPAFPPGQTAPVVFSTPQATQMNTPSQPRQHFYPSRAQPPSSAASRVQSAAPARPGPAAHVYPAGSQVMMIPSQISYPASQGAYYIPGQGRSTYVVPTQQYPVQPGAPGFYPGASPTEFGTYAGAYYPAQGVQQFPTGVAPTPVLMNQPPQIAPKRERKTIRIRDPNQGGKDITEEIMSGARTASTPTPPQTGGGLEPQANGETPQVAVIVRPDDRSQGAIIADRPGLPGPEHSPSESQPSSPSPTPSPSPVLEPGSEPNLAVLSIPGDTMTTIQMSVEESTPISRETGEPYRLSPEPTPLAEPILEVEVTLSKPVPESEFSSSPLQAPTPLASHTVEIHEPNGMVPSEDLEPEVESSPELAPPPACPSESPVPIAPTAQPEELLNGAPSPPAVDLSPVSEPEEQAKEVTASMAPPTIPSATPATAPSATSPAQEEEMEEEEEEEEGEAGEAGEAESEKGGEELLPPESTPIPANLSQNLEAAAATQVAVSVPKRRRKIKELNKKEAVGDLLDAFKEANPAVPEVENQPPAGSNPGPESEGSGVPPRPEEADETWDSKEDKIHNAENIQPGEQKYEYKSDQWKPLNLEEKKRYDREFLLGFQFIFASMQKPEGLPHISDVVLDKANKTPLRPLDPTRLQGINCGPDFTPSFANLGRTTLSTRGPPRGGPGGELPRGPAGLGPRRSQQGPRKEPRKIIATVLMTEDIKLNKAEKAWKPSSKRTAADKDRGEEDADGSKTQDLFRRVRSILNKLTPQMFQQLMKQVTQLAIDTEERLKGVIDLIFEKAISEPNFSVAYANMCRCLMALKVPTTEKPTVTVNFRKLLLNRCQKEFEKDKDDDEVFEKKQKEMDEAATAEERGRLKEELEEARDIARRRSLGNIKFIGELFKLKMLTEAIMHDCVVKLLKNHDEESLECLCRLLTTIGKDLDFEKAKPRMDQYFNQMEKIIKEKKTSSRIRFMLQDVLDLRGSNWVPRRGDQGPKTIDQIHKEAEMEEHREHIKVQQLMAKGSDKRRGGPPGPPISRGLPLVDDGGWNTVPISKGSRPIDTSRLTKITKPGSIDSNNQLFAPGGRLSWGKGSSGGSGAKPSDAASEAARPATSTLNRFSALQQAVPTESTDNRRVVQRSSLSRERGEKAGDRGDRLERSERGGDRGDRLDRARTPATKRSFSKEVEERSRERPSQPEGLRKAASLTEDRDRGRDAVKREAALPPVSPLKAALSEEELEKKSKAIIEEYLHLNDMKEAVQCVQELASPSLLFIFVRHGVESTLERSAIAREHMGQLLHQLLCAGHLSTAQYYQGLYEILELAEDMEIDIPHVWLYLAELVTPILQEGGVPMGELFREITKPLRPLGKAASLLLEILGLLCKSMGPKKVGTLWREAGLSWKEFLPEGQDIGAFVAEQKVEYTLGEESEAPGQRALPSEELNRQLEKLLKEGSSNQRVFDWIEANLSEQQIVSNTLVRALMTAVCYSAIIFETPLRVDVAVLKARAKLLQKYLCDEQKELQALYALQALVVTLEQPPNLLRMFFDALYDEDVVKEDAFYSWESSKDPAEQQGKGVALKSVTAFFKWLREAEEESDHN
PABP FP inh = PABP-poly(A) binding inhibition; 290,000 tested, 1% active; P11940; AID 2014; PABP-poly(A) RNA binding, fluorescence polarization; calls only at 35 µM;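 further: calls also rest on retests at 20 µM and on dose response follow-up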
PERK inhibitor = inhibitors of human PERK kinase; Q9NZJ5; CHO PERK-DD fusion, SEAP luminescence translation reporter; inhibition, % at 5.6 µM; 220,000 tested, 0.17% active; AID 1416;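 active means inhibition above the mean inhibition of all tested compounds plus 3 SD, set separately per screening campaign, cut at about 2.9% in these data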;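 further: PERK kinase domain activated by AP20187 dimerizer at 100 nM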
PABP1 MLLE inh = inhibitors of microRNA-mediated deadenylation, human PABP1 MLLE binding; inhibition, % at 20 µM; GST-MLLE / FITC-PAM2 fluorescence polarization; 360,000 tested, 0.36% active; in the data active means inhibition above about 35%, passing the limit was not always enough
Large screens that a line does not name were inactive; [ ] = remark or other dose. Unless noted, how the calls were made is not given here.

CNC(=O)/C=C1\NC(C)(C)Cc2ccccc21	none
COCCNC(=O)/C(C#N)=C/c1c(N2CCCCCC2)nc2ccccn2c1=O	none (no result: eIF4E 4G PPI, PERK inhibitor)
Cc1ccc(C(=O)COC(=O)CCC(=O)Nc2ccccc2Cl)cc1[N+](=O)[O-]	eIF4H FP inh 4.8, PABP FP inh active
CC(=O)c1c(C)cc(C)c(CSc2nc(C)cc(=O)[nH]2)c1C	PABP1 MLLE inh 44
COc1cc(C(=S)N2CCCC2)ccc1O	PABP1 MLLE inh 40
O=C(COC(=O)c1ccc(O)cc1)NCC1CCCO1 (centres undefined)	none
CC1CCCC(C)N1C(=O)CSc1ncccn1 (centres undefined)	none (no result: eIF4E 4G PPI, PERK inhibitor)
COc1cccc(C(C)(O)c2nc(/C=C/c3ccccc3)cs2)c1 (centres undefined)	none (no result: eIF4H FP inh, eIF4E 4G PPI, PABP FP inh, PERK inhibitor)
CCOc1cc(C2NC(=S)NC(C)=C2C(=O)Nc2ccc(OC)cc2)ccc1O (centres undefined)	PERK inhibitor 3.4
O=C(N/N=C1\C(=O)c2cccc3cccc1c23)c1ccc(O)cc1	none
O=C1CC(Sc2ncccc2C(=O)O)C(=O)N1 (centres undefined)	none
Cc1cccc(C)c1NC(=O)Nc1cccs1	none
O=C1/C(=C\c2ccco2)SC(=S)N1Cc1ccccc1	eIF4H FP inh 76, PABP FP inh active
COC(=O)CSc1nnc(C)c(=O)[nH]1	none
O=C(CSc1ncccn1)NC1CCS(=O)(=O)C1 (centres undefined)	none (no result: eIF4E 4G PPI, PERK inhibitor)
Cc1ccoc1C(=O)NCc1occc1C(=O)O	eIF4H FP inh 74
Cc1cc(C)nc(SCC(=O)NC2=NC(=O)C(C)S2)n1 (centres undefined)	none (no result: PABP1 MLLE inh)
N#C/C(=C\C=C\c1ccccc1[N+](=O)[O-])C(=O)NC1CCCCC1	PABP FP inh inconclusive
COc1ccc(CNC(=O)COC(=O)c2ccc(OCc3c(C)noc3C)cc2)cc1OC	eIF4H FP inh 90
CCn1ncc(Br)c1C(=O)Nc1ccccc1C(F)(F)F	none (no result: eIF4E 4G PPI, PERK inhibitor)
O=C1NC(=O)C2(CCCC2C(=O)O)N1 (centres undefined)	none (no result: eIF4H FP inh, eIF4E 4G PPI, PABP FP inh, PERK inhibitor)
O=C(O)CCNc1cc(N2CCN(C(=O)c3ccco3)CC2)c2noc3c2c1C(=O)c1ccccc1-3	eIF4H FP inh 101, PABP FP inh active (no result: eIF4E 4G PPI, PERK inhibitor)
COc1ccccc1CP(=O)(c1ccccc1)c1ccccc1	eIF4H FP inh active
COCCCN(C(=S)NC(=O)c1ccc(Br)cc1)c1c(N)n(Cc2ccccc2)c(=O)[nH]c1=O	none
CN1CC=C2C(C#N)=C(N)C(C#N)(C#N)[C@H](c3cccc(Cl)c3)C2C1 (some centres undefined)	eIF4H FP inh inconclusive, PABP FP inh inconclusive
Cc1[nH]nc2c(=S)[nH]c(=O)[nH]c12	PABP1 MLLE inh 40 (no result: eIF4H FP inh, eIF4E 4G PPI, PABP FP inh, PERK inhibitor)
COc1ccccc1N1CCN(CC(=O)N(CC(C)C)c2c(N)n(CC(C)C)c(=O)[nH]c2=O)CC1	none
CN(Cc1c(C(=O)N/N=C/c2cccs2)nnn1-c1nonc1N)c1ccccc1	none (no result: eIF4E 4G PPI, PERK inhibitor)
CCC(C)Cn1c(S(=O)(=O)O)nc2ccccc21 (centres undefined)	none
O=C(Nc1cccc(Cl)c1N1CCCCC1)c1ccc(N2CCOCC2)c([N+](=O)[O-])c1	eIF4H FP inh active, PABP FP inh active
CC1(C(=O)NS(=O)(=O)C2CC2)CCN(C(=O)COCc2ccccc2)C1 (centres undefined)	none (no result: eIF4H FP inh, eIF4E 4G PPI, PABP FP inh, PERK inhibitor)
COc1ccc(NC(=S)NC(NC(=O)c2ccccc2Cl)C(Cl)(Cl)Cl)c([N+](=O)[O-])c1 (centres undefined)	PABP1 MLLE inh 39
COCCN1CN(S(=O)(=O)c2ccc(Cl)cc2)c2nc3ccccc3nc21	none
Nc1cc(N)c(OCC(F)(F)F)cc1OCC(F)(F)F	eIF4H FP inh 106, PABP FP inh active
COc1cc(Nc2nc3ccccc3n3nnnc23)cc(OC)c1OC	eIF4H FP inh 80, PABP FP inh active
CCOC(=O)c1cc2c(=O)n3ccccc3nc2n(Cc2ccco2)c1=NC(=O)c1ccccc1OCC	eIF4H FP inh 90
COC(=O)/C=C(\C)N=Nc1c(O)[nH]c2ccccc12	eIF4H FP inh 8.6, PABP FP inh active
C=CCN1C(=O)/C(=C/c2ccc(-c3ccc(F)cc3)o2)SC1=S	none (no result: eIF4E 4G PPI, PERK inhibitor)
Cc1ccc(/C=C/C(=O)NCc2ccco2)o1	eIF4H FP inh inconclusive, PABP FP inh active (no result: PABP1 MLLE inh)
COc1ccc(S(=O)(=O)NCC2CCC(C(=O)NCC(OC)OC)CC2)cc1 (centres undefined)	PERK inhibitor 3.2
CC(CNC(=O)CN1C(=O)COc2ccc(S(=O)(=O)N3CCCCC3)cc21)c1ccccc1 (centres undefined)	none (no result: eIF4H FP inh, eIF4E 4G PPI, PABP FP inh, PERK inhibitor)
O=C(O)c1ccc(Cn2cnc3cccnc32)cc1	PABP1 MLLE inh 43.0 (no result: eIF4E 4G PPI, PERK inhibitor)
COc1ccc(C(=S)N2CCN(c3ccccc3C)CC2)cc1	PABP1 MLLE inh 42
O=C(CCC(=O)c1ccc(F)cc1)NCC1(N2CCCCC2)CCCCC1	none (no result: eIF4H FP inh, eIF4E 4G PPI, PABP FP inh, PERK inhibitor)
CCOC(=O)CSC1=C(C#N)C(=O)NC(c2ccc(OC)c(OC)c2)S1 (centres undefined)	PABP1 MLLE inh 48
CCCC(C)c1nnc(NC(=O)C(=O)OCC)s1 (centres undefined)	PERK inhibitor 3.0
CC(C)(Oc1ccc(Cl)cc1)C(=O)NCc1ccc(S(N)(=O)=O)cc1	eIF4H FP inh 66
O=[N+]([O-])c1ccc(C2=NN(c3ccccc3)C(c3ccco3)C2)cc1 (centres undefined)	eIF4H FP inh 103.6, PABP FP inh active
COC(=O)c1cc(NC(=S)Nc2cc(Cl)cc(Cl)c2)cc(C(=O)OC)c1	PABP1 MLLE inh 36.3
COc1ccc(NC(=S)Nc2cccc(Cl)c2)cc1OC	PABP1 MLLE inh 37
Cc1ccc(C(=O)NCCCNCCCNC(=O)c2ccc(C)nc2)cn1	none
O=C(CCl)Nc1nc(-c2ccco2)c(-c2ccco2)s1	none
O=C(CSc1nnnn1-c1ccccc1)NC(=O)NCc1ccco1	none
O=C(Nc1ccncc1)c1ccc2ncsc2c1	none (no result: eIF4H FP inh, eIF4E 4G PPI, PABP FP inh, PERK inhibitor)
O=c1nc(/C=C/c2cccn2-c2ccc([N+](=O)[O-])cc2)cc(C(F)(F)F)[nH]1	eIF4H FP inh 60, PABP FP inh active
Nc1ccc(C(=O)NN2C(=O)[C@H](Cl)C2c2ccc(Cl)cc2)cc1 (some centres undefined)	none (no result: eIF4H FP inh, eIF4E 4G PPI, PABP FP inh, PERK inhibitor)
Cc1ccc(OCc2cnc(Cl)s2)c(C)c1	none
COc1cc(C(=O)Nc2cc(C)ccc2C)ccc1OCc1c(C)noc1C	none (no result: eIF4H FP inh, eIF4E 4G PPI, PABP FP inh, PERK inhibitor)
COc1ccc(C)cc1NC(=O)CSc1nnc2ccc(-c3ccncc3)nn12	none (no result: eIF4H FP inh, eIF4E 4G PPI, PABP FP inh, PERK inhibitor)
CNCc1ccccc1Sc1cc(O)ccc1O	eIF4E 4G PPI 48[fluorescence artefact?], PABP1 MLLE inh 45
CC(C)CNC1=CC(=O)CC(c2ccco2)C1 (centres undefined)	eIF4H FP inh 108.3, PABP FP inh active
COc1cc(C)c(C)cc1S(=O)(=O)NC1CC(C)(C)NC(C)(C)C1	none (no result: eIF4E 4G PPI, PERK inhibitor)
O=C(COC(=O)c1ccc(=O)[nH]c1)Nc1cccc(S(=O)(=O)N2CCOCC2)c1	PERK inhibitor 2.9
CC1=NN(c2ccc(Cl)c(C(=O)O)c2)C(=O)/C1=C\c1ccc(-c2ccc(C(=O)O)cc2)o1	eIF4H FP inh 52
COc1ccccc1CCNC(=O)CCn1nc(C)c2c(C)n(-c3ccccc3)nc2c1=O	none (no result: eIF4E 4G PPI, PERK inhibitor)
COc1ccc2nc3cc(Cl)ccc3c(C#N)c2c1	PABP1 MLLE inh 53.5
O=C(CSc1nc2ccccc2c(=O)n1CCCN1CCOCC1)NC12CC3CC(CC(C3)C1)C2	none

Source: PubChem BioAssay (several laboratories)
